Assay [1] can be described thus: inhibitors of TNFa-induced NFkB p65 translocation, primary screen, imaging, HUVEC, MLSMR starter and 10KST1 sets (AID 438).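 For inhibition: signal is the nuclear over cytoplasmic p65 intensity ratio per well.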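 Note: compound added about 3h40 before a 20 min TNFalpha stimulation.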 Particulars: HUVEC TNFa-induced p65 nuclear translocation; cell count: measured here: nuclei count (cytotoxicity indicator), at 2.08 µM; inhibition: at 2 µM, stronger effect = higher value, 0% TNFa-plus-vehicle, 100% no-TNFa wells.
Assay [2] in a line: reduction of polyQ htt aggregates in cells – imaging, exon1htt(103Q)mCFP cells, high-content imaging, primary screen (AID 483;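 active = visual image review flags a hit and inhibition of aggregation exceeds 20%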;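 note: compound exposure lasted 3 days before fixation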;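 for nuclei count: percent of the per-plate median nuclei count of sample wells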). Particulars: exon1htt(103Q)mCFP cell line, aggregate imaging, at 2 µM; inhibition of aggregation: stronger effect = higher value; nuclei count: measured here: cell count, toxicity.
A short description of assay [3]: endothelial E-selectin expression blockers – imaging, HUVEC, immunofluorescence, MLSMR starter and 10KST1 sets, primary screen (AID 487;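 active = visually confirmed hit in the image check and inhibition above 20%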;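 for inhibition: signal is fraction of cell area covered by stained E-selectin grains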;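 for nuclei count: 100% = median nuclei count of all wells on the same plate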). Particulars: HUVEC TNFalpha-induced E-selectin immunofluorescence imaging, at 2 µM; inhibition: stronger effect = higher value; nuclei count: measured here: cell number, toxicity.
Assay [4] has as its target Voltage-gated potassium channel subunit beta-2 (Rattus norvegicus) (UniProt P62483). Nature of the assay: inhibitors of rat Kvbeta2 reductase activity – biochemical, NADPH fluorescence, primary screen (AID 622;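 active = fluorescence slope higher than the sample average by over 3 SD, cut at about -0.22 in these data, passing the limit was not always enough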;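 note: slope of raw intensity against log time taken from 70 to 1610 s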). The following applies: recombinant KvBeta, 4-cyanobenzaldehyde reduction, at 10 µM, stronger effect = higher value.
For assay [5] the target is unchanged. Nature of the assay: enhancers of rat Kvbeta2 NADPH turnover – biochemical, NADPH fluorescence, primary screen (AID 623;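 active = NADPH fluorescence slope more negative than the mean of all samples by about 3 SD, 99.7% confidence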;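 note: fluorescence intensity change per second fitted from 20 to 320 s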). The following applies: Recombinant KvBeta, NADPH fluorescence decrease slope, 10 min; at 10 µM; stronger effect = lower value.
Assay [6] concerns the target Alpha-2C adrenergic receptor (Homo sapiens) (UniProt P18825). Nature of the assay: compounds altering alpha2C-coupled GIRK flux – cell-based, HEK293 alpha2C/GIRK1/2, thallium flux, primary screen (AID 624;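 active = fluorescence slope after compound addition differing from the mean of all screened samples at 99.7% confidence, in either direction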;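 note: slope of fluorescence ratio to pre-addition baseline per second over 15 to 24 s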). Particulars: thallium flux BTC fluorescence, at 10 µM, actives lie on both sides.
The nature of assay [7]: blockers of RIG-like receptor reporter activation – cell-based, Sendai virus stimulus, luciferase, 10K MLSCN set, TLR/RLR signaling modifier project, primary screen (AID 602276;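 active = inhibition at or above 50% at 10 µM; inactive = inhibition below 50%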;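 note: firefly luciferase from ISG56 promoter only with Renilla not read in this screen; 0% = Sendai virus plus DMSO and 100% = medium plus DMSO without virus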). Particulars: HEK293 RL24 IRF3 luciferase reporter, at 10 µM, stronger effect = higher value.
Assay [8] in a line: TLR3 IRF3 reporter activation blockers – cell-based, poly I:C stimulus, luciferase, 10K MLSCN set, primary screen (AID 602277;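 active = inhibition of the reporter signal at or above 50%; inactive = inhibition below 50%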). Particulars: HEK293-TLR3 RL24 IRF3 luciferase reporter, at 10 µM, stronger effect = higher value.

Data on 14 compounds can be found in PubChem BioAssay.

The source made the active and inactive calls.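 Rule for the calls, unless noted: active = inhibition above 20% together with a positive visual image hit; inconclusive = visual image hit but inhibition not above 20%; inactive = no visual image hit.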

Voltage-gated potassium channel subunit beta-2 (Rattus norvegicus), sequence (P62483 whole entry, looked up): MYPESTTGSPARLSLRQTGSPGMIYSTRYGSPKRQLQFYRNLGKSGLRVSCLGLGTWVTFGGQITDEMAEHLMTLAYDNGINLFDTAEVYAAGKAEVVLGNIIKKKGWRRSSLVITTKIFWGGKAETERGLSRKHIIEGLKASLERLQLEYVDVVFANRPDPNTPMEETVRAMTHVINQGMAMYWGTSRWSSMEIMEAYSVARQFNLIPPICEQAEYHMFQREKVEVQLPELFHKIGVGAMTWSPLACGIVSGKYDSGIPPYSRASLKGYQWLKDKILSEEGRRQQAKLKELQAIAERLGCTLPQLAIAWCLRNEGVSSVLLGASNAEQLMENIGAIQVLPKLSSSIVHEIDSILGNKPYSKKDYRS
Alpha-2C adrenergic receptor (Homo sapiens), sequence (P18825 whole entry, looked up): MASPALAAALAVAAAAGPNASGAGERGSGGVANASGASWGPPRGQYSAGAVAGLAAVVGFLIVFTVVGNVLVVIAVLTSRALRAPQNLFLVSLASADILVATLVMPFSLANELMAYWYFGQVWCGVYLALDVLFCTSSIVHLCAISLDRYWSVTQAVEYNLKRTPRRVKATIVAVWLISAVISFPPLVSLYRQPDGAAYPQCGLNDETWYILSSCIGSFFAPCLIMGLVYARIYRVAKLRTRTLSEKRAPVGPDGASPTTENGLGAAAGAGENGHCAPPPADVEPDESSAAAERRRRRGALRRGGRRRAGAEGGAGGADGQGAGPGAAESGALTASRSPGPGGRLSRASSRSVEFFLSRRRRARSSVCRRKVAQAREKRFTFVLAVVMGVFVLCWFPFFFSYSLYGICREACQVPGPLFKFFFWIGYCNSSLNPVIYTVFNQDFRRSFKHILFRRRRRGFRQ

By inhibition is commonly meant the change of the read-out against control, counted positive when it falls. Regarding `c1ccc(CSc2nnc(-c3cccs3)n2Cc2ccco2)cc1`, the cell count in assay [1] is 601. Moreover, the inhibition in assay [1] is -13.3% (inactive); in assay [3], 51.5% (inactive); in assay [7], -8.26% (inactive); in assay [8], -9.64% (inactive). Also, the inhibition of aggregation in assay [2] was -3.7% (inactive). Moreover, the nuclei count in assay [2] and in assay [3] was 102% each time. Also, the fluorescence slope in assay [4] is -0.488 (inactive). In addition, in assay [5], the NADPH fluorescence slope was 3.8e-06 (inactive). Moreover, the slope in assay [6] is 0.00593 (inactive).

Turning to `O=C(COc1ccccc1)N1CCN(C(=O)c2cccc(F)c2)CC1`, in assay [1], the cell count was 725. For the same compound, the inhibition in assay [1] was 1% (inactive); in assay [3], 7.6% (inactive); in assay [7] it was 8.19% (inactive); in assay [8], 29.6% (inactive). For the same compound, the inhibition of aggregation in assay [2] was -0.2% (inactive). Also, the values for the nuclei count in assay [2] and in assay [3] were 111% and 97.2%, respectively. In assay [4], the fluorescence slope was -0.447 (inactive). The NADPH fluorescence slope in assay [5] is -3.8e-05 (inactive). Moreover, in assay [6], the slope was 0.00634 (inactive).

With `CC(C)CN(C(=O)c1ccc(=O)n(C)n1)c1nc2ccccc2s1`, in assay [1], the cell count was 369. Also, the inhibition in assay [1] is 4.8% (inactive); in assay [3], -5.9% (inactive); in assay [7] it was -18.6% (inactive); in assay [8], -44.4% (inactive). Moreover, in assay [2], the inhibition of aggregation is -17.5% (inactive). For the same compound, the nuclei count amounted to 93.5% in assay [2] and 112% in assay [3]. For the same compound, the fluorescence slope in assay [4] was -0.332 (inactive). Also, the NADPH fluorescence slope in assay [5] was -7.5e-05 (inactive). Moreover, the slope in assay [6] was 0.00541 (inactive).

For the compound `CCc1noc(C)c1C(=O)NCCc1ccc(OC)c(OC)c1`, in assay [1], the cell count was found to be 395. Besides, the inhibition in assay [1] is 3.7% (inactive); in assay [3], 11.4% (inactive); in assay [7], 14.3% (inactive); in assay [8] it was 19.8% (inactive). Besides, the inhibition of aggregation in assay [2] is -16.2% (inactive). Moreover, the nuclei count stood at 121% in assay [2] and 96.9% in assay [3]. In addition, the fluorescence slope in assay [4] is -0.468 (inactive). Further, the NADPH fluorescence slope in assay [5] is -4.2e-06 (inactive). Also, in assay [6], the slope is 0.00531 (inactive).

As for `CN(C)CCCN1C(=O)CSC1c1ccccc1` (centres undefined), the cell count in assay [1] is 607. Further, the inhibition in assay [1] is -8.9% (inactive); in assay [3] it was -57.4% (inactive); in assay [7], 4.6% (inactive); in assay [8], 35.9% (inactive). For the same compound, the inhibition of aggregation in assay [2] was 30.6% (inactive). The nuclei count in assay [2] was found to be 93.9%; in assay [3], 104%. Also, the fluorescence slope in assay [4] is -0.541 (inactive). Besides, in assay [5], the NADPH fluorescence slope was -3e-05 (inactive). In assay [6], the slope is 0.00787 (inactive).

Turning to `COc1cc(NC2c3ccccc3C(=O)N2c2ccc(C)cn2)cc(OC)c1OC` (centres undefined), the cell count in assay [1] came out at 619. In addition, the inhibition in assay [1] is 5.5% (inactive); in assay [3] it was -7.5% (inactive); in assay [7], -30.9% (inactive); in assay [8] it was -44.7% (inactive). Further, the inhibition of aggregation in assay [2] is 11.3% (inactive). Besides, the nuclei count was 85.2% in assay [2] and 109% in assay [3]. Moreover, in assay [4], the fluorescence slope is -0.593 (inactive). In addition, in assay [5], the NADPH fluorescence slope is 1.6e-05 (inactive). Moreover, the slope in assay [6] was 0.00732 (inactive).

As for `Cc1ccc(-c2cc3nc4c(c(=O)n3[nH]2)CCCC4)cc1`, in assay [1], the cell count turned out to be 663. The inhibition in assay [1] is -11% (inactive); in assay [3], -69.9% (inactive); in assay [7] it was -9.26% (inactive); in assay [8], -48.6% (inactive). Also, the inhibition of aggregation in assay [2] is -8.5% (inactive). Besides, the nuclei count in assay [2] was found to be 73.1%; in assay [3], 119%. Further, in assay [4], the fluorescence slope was -0.454 (inactive). The NADPH fluorescence slope in assay [5] was 1.7e-05 (inactive). Further, in assay [6], the slope is 0.00436 (inactive).

With `COc1ccc(Cl)cc1N1CC(c2nc3ccccc3[nH]2)CC1=O` (centres undefined), the cell count in assay [1] was determined as 542. The inhibition in assay [1] is 1.4% (inactive); in assay [3] it was 1.9% (inactive); in assay [7], 16.2% (inactive); in assay [8], 16.9% (inactive). In assay [2], the inhibition of aggregation is 2% (inactive). The nuclei count was 114% in assay [2] and 107% in assay [3]. The fluorescence slope in assay [4] is -0.607 (inactive). In addition, the NADPH fluorescence slope in assay [5] is 6.8e-06 (inactive). For the same compound, the slope in assay [6] was 0.00704 (inactive).

In the case of `CC(=O)C1=C(C)NC(=O)NC1c1cccc(O)c1` (centres undefined), in assay [1], the cell count was determined as 454. In addition, the inhibition is 7.3% (inactive) in assay [1], -36.2% (inactive) in assay [3], 14.2% (inactive) in assay [7] and 16% (inactive) in assay [8]. Moreover, the inhibition of aggregation in assay [2] is 0% (inactive). Further, the nuclei count came to 111% in assay [2] and 110% in assay [3]. The fluorescence slope in assay [4] is -0.399 (inactive). The NADPH fluorescence slope in assay [5] is -5e-05 (inactive). In assay [6], the slope was 0.00509 (inactive).

`COc1ccc(N(CC(=O)O)S(=O)(=O)c2ccc(OC)c(OC)c2)cc1`: the cell count in assay [1] came out at 501. Moreover, the inhibition in assay [1] was -2.1% (inactive); in assay [3], -11.5% (inactive); in assay [7] it was 15.4% (inactive); in assay [8] it was 22.3% (inactive). For the same compound, the inhibition of aggregation in assay [2] is -12.1% (inactive). Also, the nuclei count is 99% in assay [2] and 111% in assay [3]. Moreover, the fluorescence slope in assay [4] is -0.475 (inactive). Besides, the NADPH fluorescence slope in assay [5] was 6.8e-05 (inactive). The slope in assay [6] is 0.00634 (inactive).

For `O=S(=O)(Nc1ccc2c(c1)OCO2)c1ccc(Br)s1`, the cell count in assay [1] was 285. In addition, the inhibition is -5.5% (inactive) in assay [1], 8.4% (inactive) in assay [3], 0.155% (inactive) in assay [7] and -19.3% (inactive) in assay [8]. Further, the inhibition of aggregation in assay [2] is 14.8% (inactive). The nuclei count in assay [2] worked out at 92.9%; in assay [3], 95.6%. The fluorescence slope in assay [4] is -0.31 (inactive). Moreover, in assay [5], the NADPH fluorescence slope is 1.5e-05 (inactive). In addition, the slope in assay [6] was 0.00308 (inactive).

On to `O=C(COc1ccc(F)cc1Br)N1CCc2ccccc21`, for which the cell count in assay [1] worked out at 414. Further, the inhibition in assay [1] is -7% (inactive); in assay [3] it was -49.2% (inactive); in assay [7], -38% (inactive); in assay [8], -100% (inactive). The inhibition of aggregation in assay [2] is 5% (inactive). The nuclei count in assay [2] was 105%; in assay [3], 103%. The fluorescence slope in assay [4] is -0.46 (inactive). The NADPH fluorescence slope in assay [5] is 9.7e-05 (inactive). The slope in assay [6] is 0.0054 (inactive).

For the compound `Cc1ccccc1-n1nc(C)c2cc(C(=O)NCc3cccnc3)sc21`, the cell count in assay [1] is 374. The inhibition was -1.1% (inactive) in assay [1], -51.5% (inactive) in assay [3], 10.7% (inactive) in assay [7] and 44.3% (inactive) in assay [8]. The inhibition of aggregation in assay [2] was -18.9% (inactive). Moreover, the values for the nuclei count in assay [2] and in assay [3] were 116% and 113%, respectively. Moreover, the fluorescence slope in assay [4] is -0.493 (inactive). Further, the NADPH fluorescence slope in assay [5] is -6.5e-05 (inactive). Moreover, the slope in assay [6] was 0.0199 (active).

Turning to `COc1cc(NC(=O)C2CCCN2S(=O)(=O)c2cccc3cccnc23)cc(OC)c1OC` (centres undefined), in assay [1], the cell count was 667. Moreover, the inhibition in assay [1] was 0.6% (inactive); in assay [3], -75.5% (inactive); in assay [7], 14.4% (inactive); in assay [8], 32% (inactive). In assay [2], the inhibition of aggregation is 15.1% (inactive). The values for the nuclei count in assay [2] and in assay [3] were 77.6% and 110%, respectively. Besides, in assay [4], the fluorescence slope is -0.598 (inactive). In addition, in assay [5], the NADPH fluorescence slope was -3.4e-05 (inactive). In assay [6], the slope was 0.00756 (inactive).
